Measurements as given in PubChem BioAssay.

Experiment: modulators of S6 phosphorylation in cells, primary screen, cell-based, A549, cytoblot, luminescence, serum-stimulated (AID 1158);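 note: serum-stimulated A549 lung adenocarcinoma cells; signal is phosphorylated S6 detected by cytoblot immunostaining with HRP secondary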
Settings: A549 phospho-S6 cytoblot, 5 h, higher = more signal

Going from COC(=O)c1c2oc(c1C(=O)OC)C(=O)N[C@H](Cc1ccccc1)Cn1nncc1C1(CCCCC1)NC(=O)N[C@H](CO)CC2 to C[C@H]1C2[C@H](Cc3ccccc3)NC(=O)[C@]23C(=O)N[C@H](Cc2ccccc2)C(=O)N[C@H](Cc2ccccc2)C(=O)NC/C=C/CCC/C=C/C3[C@@H]2O[C@]12C (some centres undefined), the z-score rises from 0.14 to 0.282.

Going from CCOC1=C2C(c3ccc(C)cc3)N(S(=O)(=O)c3ccc(C)cc3)CC2n2c(=O)n(-c3ccccc3)c(=O)n2C1 (centres undefined) to COCCCNC(=O)[C@@]1(C)c2ccccc2C(=O)N(Cc2ccccc2)[C@H]1c1ccc(CO)cc1, the z-score rises from -0.0263 to 2.82.

First: Cc1ccc(S[C@]2(C(=O)NCCCN(C)C)CC(=O)N(C(C)C)[C@@H]2c2ccc(CO)cc2I)cc1
Second: CC1CC/C=C\[C@H]2OC34C=CCN(c5ccc6ccccc6c5)C(=O)[C@H]3N(CCCCCO)C(=O)[C@@H]4C2C(=O)O1 (some centres undefined)
The z-score of the first is lower: -0.265 for the first, 0.455 for the second.

Compared with O=C1O[C@@H](c2ccccc2)[C@@H](c2ccccc2)N2[C@@H](c3ccc(O)cc3)[C@]3(C(=O)Nc4ccccc43)[C@@H](C(=O)N3CCCCCCC3)[C@H]12, COc1ccc(C#Cc2ccc3c(c2)[C@]2(C(=O)N3)[C@H](C(=O)N3CCN(c4ncccn4)CC3)[C@H]3C(=O)O[C@H](c4ccccc4)[C@H](c4ccccc4)N3[C@@H]2c2ccc(O)cc2)cc1 is higher in z-score: -0.274 for the first, -0.2 for the second.

In the case of C=CCC(OC(C)=O)[C@@H]1[C@@H](N(Cc2cc3ccccc3o2)C(=O)c2cccc3ccccc23)c2cc(OCCCO)ccc2N1C(=O)Cc1ccc(OC)cc1 (some centres undefined), the z-score is reported as 0.907.
